In the library only some 12% were active in any assay of this set; here they are far more common.
Calpain2 inh – calpain II (pig) inhibition; purified calpain II, fluorogenic peptide substrate, 30 min; inhibition, % at 16 µM; 220,000 tested, 0.37% active; AID 1236;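 active means inhibition above about 50%, limit read from the data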
ROMK primary – modulates human ROMK potassium channel activity; Tet-inducible ROMK, thallium flux fluorescence; actives lie on both sides; B-score at 10 µM; P48048; 130,000 tested, 2% active;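 active means signal ratio slope over the read window, or its plate-corrected B-score, at least 3 SD from the plate mean, either direction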;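 further: B-score of the F/F0 ratio slope over 7 to 12 s after thallium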
Cl transport mod – modulates chloride dependent transport by human KCC2; 190,000 tested, 2.2% active; KCC2 cells, thallium flux FluoZin-2 fluorescence; Q9H2X9; B-score of Tl+ flux slope (higher = more flux/activation; lower = inhibition) at 10 µM;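 active means thallium flux slope and its plate-corrected score both differing from the plate sample mean at a set confidence after two filtering rounds, in either direction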;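 further: slope of fluorescence scaled to starting intensity during 10 to 20 s after thallium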
L major viab – reduces viability of Leishmania major promastigotes; resazurin fluorescence viability; inhibition, % at 10 µM; 200,000 tested, 9% active; in the data active means inhibition above about 50%;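 further: promastigotes grown with compound for 44 hours at 28 °C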
WT yeast gro inh – growth inhibition of WT yeast, mitochondrial fusion screen | mitochondrial fusion phenotypic screen, WT strain | inhibition, % at 10 µM | 190,000 tested, 2.1% active | AID 1362; in the data active means inhibition above about 58%; tested in S. cerevisiae
* hit, by the source's call; i = inactive; . = no result shown.

SMILES	Calpain2 inh	ROMK primary	Cl transport mod	L major viab	WT yeast gro inh
Cc1ccc(-c2cc(C(F)(F)F)n3ncc(C(=O)N4CCCc5ccccc54)c3n2)cc1	-5	0.72	-0.62	-5	-6
O=C(NC(=S)NCC1CCCO1)c1ccc(Cl)cc1 (stereo not drawn)	-2	-0.36	1.6	8	-18
Cn1nc(-c2ccccc2)c(N2CCCCC2)cc1=O	16	0.019	-0.091	4	16
COc1cnc(SCc2c(Cl)cccc2Cl)nc1Cl	51*	.	.	0	56
Cc1cc(C)cc(N(C(=O)CNS(=O)(=O)c2ccccc2)C(C(=O)NCc2ccccc2)c2ccc(C)o2)c1 (stereo not drawn)	10	.	-2	55*	17
CC(NC(=O)/C(C#N)=C/c1ccco1)c1ccccc1 (stereo not drawn)	31	.	0.65	.	.
Cc1ccccc1OCC(O)CN1CCN(c2ccc(Cl)cc2)CC1 (stereo not drawn)	27	.	.	.	.
COc1ccc(OC)c(CNc2nc3ccccc3n2CCN2CCCCC2)c1	4	-1.9	0.7	67*	-10
CC1CC(C)CN(C2CCN(Cc3cccnc3)CC2)C1 (stereo not drawn)	-27	0.61	0.024	-4	63*
CC(C)(O)C#Cc1ccc(C(=O)NCc2cccs2)s1	3	0.036	0.32	-3	-31
Cc1ccc(Cl)cc1N1CCN(c2cccc[n+]2C)CC1	1	-0.55	0.86	74*	11
COc1ccc(C(=O)CCN2CCN(c3ccccc3OC)CC2)cc1	2	-1.2	-0.32	16	-20
CCc1ccc2c(c1)C(c1ccncc1)=NNC(c1ccccc1)=N2	-2	.	.	55*	1
CCCCNCCCCOc1ccccc1	-44	-0.054	0.03	88*	6
CCCNC(=O)COc1nc2ccccc2nc1N1CCOCC1	0	1.9	-0.35	-1	-5
CN(C)CCCNC(=S)NCCNc1nc2cc3c(cc2cc1C#N)OCO3	-412	0.023	-0.014	-3	3
CCc1ccc(NC(=O)N(CCCN2CCOCC2)C(C)c2cc3cccc(OC)c3o2)cc1 (stereo not drawn)	9	.	-1.9	54*	22
COc1ccc(NC(=O)CN2CCCCC2)cc1	8	0.037	.	-7	-4
O=C(O)CN1C(=O)C2C3CC(C2C1=O)C1C(c2ccccc2)c2sc(=O)[nH]c2SC31 (stereo not drawn)	-2	0.42	0.3	-9	-13
COCC(C)NC(=S)NCCc1ccc(Cl)cc1Cl (stereo not drawn)	0	0.16	-0.66	3	61*
COc1cccc(-n2nnc3c(=O)n(CC(=O)N4CCC(Cc5ccccc5)CC4)cnc32)c1	-36	0.017	.	94*	-16
CC1=CC(=O)c2c(O)ccc(O)c2C1=O	47	.	-5.1*	98*	35
CCOC(=O)C1(Cc2ccccc2)CCCN(C2CCCC2)C1 (stereo not drawn)	11	-1.2	-0.32	76*	-15
Cc1cc(C)n(-c2ccc(C(=O)Nc3cccc(S(=O)(=O)N4CCCC4)c3)cc2)n1	0	-0.18	-0.28	29	-2
O=c1[nH]c2ccccc2nc1C(F)(F)F	-69	.	-0.05	.	.
SMILES	Calpain2 inh	ROMK primary	Cl transport mod	L major viab	WT yeast gro inh
CCOCCCn1c(C)nc2c(c1=O)c1nc3ccccc3nc1n2-c1ccc2c(c1)OCCO2	-95	.	0.97	.	.
Oc1ccc(N2CCN(C(c3cccnc3)c3nnnn3Cc3ccccc3)CC2)cc1 (stereo not drawn)	-84	0.026	-0.061	65*	13
CSc1nnc(C)c(=O)n1COC(=O)COc1ccc(Cl)cc1	-16	0.52	0.12	-5	0
O=C(c1ccccc1Cl)N1N=C(c2ccc(Br)cc2)CC1c1nc2ccccc2[nH]1 (stereo not drawn)	-123	.	1.4	20	73*
O=C(NCc1cn(-c2ccccc2)nc1-c1ccccc1)c1cccc([N+](=O)[O-])c1	14	.	0.91	25	20
N/C(=N\OC(=O)c1ccccc1Cl)c1ccccn1	-7	.	.	-1	15
O=c1oc(Nc2cccc(F)c2)nc2ccccc12	14	.	.	-2	78*
Cc1cc(C)c(NC(=S)N2CCC(N(C)CC3CCCO3)CC2)c(C)c1 (stereo not drawn)	25	0.016	-0.29	27	4
C(=N\N1CCN(Cc2cccc3ccccc23)CC1)/c1cccnc1	9	-0.12	-0.37	19	-3
